This is part of a sample that, as a whole, favours compounds with a hit. Of some 79,000 tested, about 15% had one in any assay. Calls of active or inactive are those of the source. Rule as the data show it: active = growth inhibition above about 70%; inactive = the rest.

This test can be described thus: NCI Yeast Anticancer Drug Screen. Data for the cln2 rad14 strain (AID 165).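 Also: 0% = growth equal to vehicle treated cultures.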 Conditions: S. cerevisiae cln2 rad14 strain, at 50.0 µM, stronger effect = higher value. The essentials:
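Readout is yeast growth inhibition versus vehicle-treated controls, using a strain with cln2 and rad14 alterations exposed to compound.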
For `O=[n+]1c2c(n([O-])c3ccc4ccccc4c31)-c1cccc3cccc-2c13`, the growth inhibition was 55.9% (inactive).
On to `COc1ccc(C(=O)Cc2ccc(Cl)cc2)cc1OC`, for which the growth inhibition was -4.45% (inactive).
The same measure for `CCN(CC)CCC(=O)c1ccc(Oc2ccc(C)cc2)cc1`: 24.9% (inactive).
The same measure for `BrC(Br)=C1C(=C(Br)Br)C(Br)C1Br` (stereo not given): 55% (inactive); for `O=C(O)C(Cc1cc(I)c(O)c(I)c1)c1ccccc1` (stereo not given): 32.6% (inactive).
As for `CC1(C)OC2C(COC(c3ccccc3)(c3ccccc3)c3ccccc3)OC(n3ccc(=O)[nH]c3=O)C2O1` (stereo not given), the figure is 52.1% (inactive); as for `Clc1ccc(C2=CCN3CC=C(c4ccc(Cl)cc4)C23)cc1`, 99.6% (active); as for `Nc1ccc([N+](=O)[O-])cc1Nc1c2ccccc2nc2ccccc12`, -6.85% (inactive).
On to `COc1c2c3c(ccnc3c3ccccc13)C(=O)N2C`, for which the growth inhibition was 61% (inactive).
As to `O=C1/C(=C/c2ccc([N+](=O)[O-])cc2)CNC/C1=C\c1ccc([N+](=O)[O-])cc1`, the growth inhibition is 74% (active).
As for `Clc1ccc(-c2nnn3ccccc23)cc1`, the figure is 28.6% (inactive).
As for `O=Cc1ccc([N+](=O)[O-])o1`, the figure is 98.6% (active); as for `CN(C)Cc1cc(C(C)(C)C)cc(C2CCCCC2)c1O`, 61.7% (inactive).
As for `COc1ccc2c(c1)CN([C@@H](C)[C@H]1CC[C@H]3[C@@H]4CC[C@H]5C[C@@H](O)CC[C@]5(C)[C@H]4CC[C@]13C)CO2`, the figure is 98.2% (active); as for `FC(F)(F)c1ccc(NC(=S)SCc2ccc3c(c2)OCO3)cc1`, 86.3% (active); as for `Nc1cc(F)c2c(c1F)C(=O)c1cc(F)ccc1-2`, 26.5% (inactive).
Turning to `CC12CCCCC1CCC(Br)C2=O` (stereo not given), the growth inhibition was -17.7% (inactive).
Regarding `CC(C)c1cc(O)c(C(C)(C)C)cc1Cl`, the growth inhibition is 72.5% (active).
The same measure for `CCCOC(=O)CCCC(=O)N(CC)CC`: 71.5% (active); for `CCOC(=O)c1cc(Cc2ccccc2)c(=O)n(C)c1-c1ccccc1`: -5.4% (inactive); for `COS(=O)c1cc(Cl)cc(Cl)c1OC(=O)CSSCC(=O)Oc1c(Cl)cc(Cl)cc1S(=O)OC` (stereo not given): 99.3% (active).
The same measure for `ICCCCSc1cc(-c2ccccc2)[o+]c2ccccc12`: 24.3% (inactive); for `Nc1cc(Cl)c2c(c1)Cc1ccccc1-2`: -22.4% (inactive).
As for `Cc1ccc(S(=O)(=O)NCCSSCCNS(=O)(=O)c2ccc(C)cc2)cc1`, the figure is 94% (active).
For `OC(Cc1cccnc1)(c1ccccc1)c1ccc(Cl)cc1` (stereo not given), the growth inhibition is 94.2% (active).
As for `Cc1ccc(C2=CC(=O)/C(=C\C(=O)c3ccc(Cl)cc3)O2)cc1`, the figure is 57% (inactive).
The same measure for `O=C(Nc1ncnc2c1ncn2C1CC(O)C(CO)O1)c1ccccc1` (stereo not given): -23.9% (inactive); for `O=C1CSC(=S)N1c1ccc(F)cc1F`: -9% (inactive).
Take `CCCOC(=O)C(Br)C(Br)C(=O)OCCC` (stereo not given): the growth inhibition is 91% (active).
The same measure for `c1ccc2nc3[nH]c4ccccc4c3cc2c1`: 44.8% (inactive).
As for `O=S(=O)(c1ccc(NC(=S)NCc2ccncc2)cc1)N1CCCCC1`, the figure is 5.3% (inactive); as for `Nc1ccccc1Sc1ccccc1`, 83.2% (active); as for `CCC(Cl)COP(=O)(OCC(Cl)CC)OC(c1ccc(Cl)c(Cl)c1)P(=O)(OCC(Cl)CC)OCC(Cl)CC` (stereo not given), 76.2% (active).
The same measure for `O=C(O)/C=C\c1cc2ccccc2c2ccccc12`: 98.3% (active); for `COC(=O)C1C2CC3c4[nH]c5cc(OC)c(Br)cc5c4CCN3CC2CC(OC(=O)c2cc(OC)c(OC)c(OC)c2)C1OC` (stereo not given): 84.3% (active); for `Cc1c2ccnc(-c3ccc(F)cc3)c2cc2c1[nH]c1ccccc12`: -35.9% (inactive).
On to `COc1cc2cc[n+]3c4ccc([N+](=O)[O-])cc4ccc3c2cc1OC`, for which the growth inhibition is 68.3% (inactive).
As for `CCCCCCCCC1N(C)CCCN1C`, the figure is 98.3% (active); as for `CC1(C)OC2C(COC(c3ccccc3)(c3ccccc3)c3ccccc3)OC(n3cnc4c(=O)[nH]cnc43)C2O1` (stereo not given), 50.9% (inactive).
Take `COc1cccc2c1C(=O)c1c(O)c3c(c(O)c1C2=O)C[C@@](O)(C(=O)CO)C[C@@H]3OC1CC(N(C)C)C(O)C(C)O1` (stereo not given in full): the growth inhibition was 88.8% (active).

The values above are taken from PubChem BioAssay (NCI).
